Compound activity: PubChem BioAssay, several laboratories
CYP2C9 act – CYP2C9 (human) activation | P11712 | recombinant CYP2C9, luciferin-H conversion, luminescence; active compounds read high; factor 1 = untreated enzyme, 0 = blocked | activation factor at 5 µM | hit rate 1.4% among 96,000 | AID 1024;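 active = activation factor of 2 or more for CYP2C9 at a 5 µM dose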
Target sequence (P11712 whole entry, looked up): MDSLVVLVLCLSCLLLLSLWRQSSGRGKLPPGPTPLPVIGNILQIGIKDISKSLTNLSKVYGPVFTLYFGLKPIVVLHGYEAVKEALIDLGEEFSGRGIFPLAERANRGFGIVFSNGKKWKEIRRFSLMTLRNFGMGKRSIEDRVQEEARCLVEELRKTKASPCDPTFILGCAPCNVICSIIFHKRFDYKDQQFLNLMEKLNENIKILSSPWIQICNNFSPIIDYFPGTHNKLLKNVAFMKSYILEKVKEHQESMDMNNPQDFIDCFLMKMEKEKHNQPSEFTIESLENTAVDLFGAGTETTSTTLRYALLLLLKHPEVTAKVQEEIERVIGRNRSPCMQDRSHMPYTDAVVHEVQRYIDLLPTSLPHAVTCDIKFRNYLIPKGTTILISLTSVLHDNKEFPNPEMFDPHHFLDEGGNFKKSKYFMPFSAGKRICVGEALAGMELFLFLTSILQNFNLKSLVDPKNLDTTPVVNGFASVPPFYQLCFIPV
sEH inh – soluble epoxide hydrolase (human) inhibition; recombinant human sEH enzymatic activity assay; inhibition, % at 2 µM; hit rate 0.34% among 91,000; AID 707; in the data active = inhibition above about 80%
CYP2C9 inh – blocks human cytochrome P450 2C9; AID 777; inhibition, % at 5 µM; P11712; CYP2C9 Supersomes, luciferin-H conversion, luminescence; hit rate 20% among 96,000;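 active = blocking of liver enzyme CYP2C9 beyond about 50% at 5 µM, limit read from the data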
sEH act – soluble epoxide hydrolase (human) activation; P34913; purified human sEH enzymatic activity, activator screen; activation, % at 2 µM; hit rate 0.04% among 91,000; in the data active = activation above about 37%
CYP2C19 activ – cytochrome P450 2C19 (human) activation; P33261; activation factor at 5 µM; recombinant CYP2C19, luciferin-H EGE luminescence; active compounds read high; 0 = fully inhibited enzyme, 1 = untreated enzyme; AID 1025; 96,000 tested, under 10 active;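 active = activation factor of at least 2 at 5 µM in the primary screen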
CYP2C19 inhib – blocks human cytochrome P450 2C19. P33261. CYP2C19 Supersomes, luciferin-H EGE luminescence, 30 min. hit rate 21% among 96,000. inhibition, % at 5 µM;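 active = CYP2C19 inhibition above a set limit at 5 µM in the primary screen, cut at about 50% in these data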
Large screens that a line does not name were inactive. Only some compounds are listed: those with a hit (about 27% of all), similar ones and a draw of the others.

CCCn1nnc(NC(=O)c2cc(Br)ccc2OC)n1	CYP2C9 act 3.6, CYP2C19 inhib 74
CC(C)CN(CC(C)C)C1=N/C(=C\c2ccco2)C(=O)N1c1ccccc1	none
CCCCCOc1ccccc1C(=O)NCCC(=O)O	none
COc1ccc(-n2nnnc2/C=C\Nc2ccccc2C(=O)c2ccccc2)cc1	CYP2C19 inhib 50.6
CC(/C=N/NC(=O)c1ccc(Br)cc1)=C\c1ccccc1	none
Fc1ccc(Br)cc1C1C=C(c2cccnc2)Nc2ncnn21 (centres undefined)	CYP2C9 inh 54, CYP2C19 inhib 88 (no result: sEH inh, sEH act)
Cc1ccc(-c2cc(-c3ccccc3C)[nH]n2)c(O)c1	none (no result: CYP2C9 act, CYP2C9 inh, CYP2C19 activ, CYP2C19 inhib)
Cc1ccc(S(=O)(=O)NCc2ccco2)cc1C	CYP2C9 act 2.7, CYP2C19 inhib 80 (no result: sEH inh, sEH act)
Cc1cc2cc(CNC(=O)c3ccc4c(c3)OCO4)ccc2n1C	CYP2C19 inhib 72 (no result: sEH inh, sEH act)
COC(=O)c1cc(=O)n(Cc2ccc3c(c2)OCO3)c(=Nc2ccccc2)s1	CYP2C9 inh 68.2 (no result: sEH inh, sEH act)
CC(C)(C)NC(=O)C(c1ccccc1)N(C(=O)c1csnn1)C1CC1 (centres undefined)	none
O=C1CC(c2ccsc2)c2cc3c(cc2N1)OCCO3 (centres undefined)	none (no result: sEH inh, sEH act)
O=C(CN1CCOCCOCCOCCOCC1)Nc1ccccc1	none (no result: CYP2C9 act, CYP2C9 inh, CYP2C19 activ, CYP2C19 inhib)
COc1ccc(-c2nnc(SCc3cccc(C)c3)n2N)cc1	CYP2C19 inhib 52
CCOCCN1CCN(c2c(CC)c(C)nc3cc(-c4cc(OC)cc(OC)c4)nn23)CC1	none (no result: CYP2C9 act, CYP2C9 inh, CYP2C19 activ, CYP2C19 inhib)
Cc1nc2ccccc2n1CCc1nc2c3ccccc3nc(SCC(=O)NCc3ccco3)n2n1	CYP2C9 inh 72
CC1(C)NC(=O)N(CCOCCSc2ccccc2)C1=O	CYP2C19 inhib 86
CCCc1nc(SCC(N)=O)[nH]c(=O)c1CC	none (no result: sEH inh, sEH act)
Cc1ccccc1C(=O)c1c[nH]c(C(N)=O)c1	none
CN(C)S(=O)(=O)c1ccc(NS(=O)(=O)/C=C/c2ccccc2)cc1	CYP2C9 inh 91, CYP2C19 inhib 70
CC(C)CCOC(=O)C1[C@H]2C(=O)N(Cc3cccs3)C[C@]23C=C[C@H]1O3 (some centres undefined)	none
CCOc1ccc(-c2nc(CSCC(=O)NCc3ccco3)c(C)o2)cc1	CYP2C9 inh 76, CYP2C19 inhib 67 (no result: sEH inh, sEH act)
CC1CCN(C(=O)c2scc3c2OCCO3)CC1	none
COC(=O)C1=C(C)N(Cc2ccc(OC)cc2)C(=O)C1	CYP2C19 inhib 97 (no result: sEH inh, sEH act)
CCNC(=S)NNC(=O)c1ccc(OC(F)F)cc1	none
CCCn1nc(Oc2nc(NCC)nc(NCC)n2)ccc1=O	none
Cc1cc(NC(=O)Cn2c(=O)c3c(ncn3CCC(C)C)n(Cc3ccccc3)c2=O)no1	none (no result: CYP2C9 act, CYP2C9 inh, CYP2C19 activ, CYP2C19 inhib)
COc1ccccc1N1CCN(Cc2ccc(Br)o2)CC1	CYP2C9 inh 54, CYP2C19 inhib 93 (no result: sEH inh, sEH act)
NS(=O)(=O)c1ccc(CNC(=O)NC2(c3ccccc3)CC2)cc1	none
CC(C)c1ccc(CN(C(=O)c2cc3ccccc3oc2=O)C2CCS(=O)(=O)C2)cc1 (centres undefined)	CYP2C9 inh 62.5
COc1ccccc1NC(=O)CSc1nnc(C)o1	none
Cc1cc(C)c(C)c(OCC(=O)NCC2CCCO2)c1 (centres undefined)	CYP2C19 inhib 63
CC1(Cc2ccc3c(c2)OCO3)NC(=O)NC1=O (centres undefined)	none
CCOC(=O)C1CCCC(NS(=O)(=O)c2ccc(NC(C)=O)cc2)C1 (centres undefined)	CYP2C9 inh 77, CYP2C19 inhib 58
COCCCNC(=O)C1CCC(=O)N1Cc1ccccc1Cl (centres undefined)	none
CCCN(CCC)C(=O)c1cc(-c2ccc3c(c2)OCO3)nc2ccccc12	CYP2C9 inh 100, CYP2C19 inhib 97
Cc1[nH]nc2ncc(C(=O)c3cc(F)ccc3O)cc12	CYP2C19 inhib 58
CCCSC1=C(C#N)C(c2cccnc2)C(C(=O)OCC)=C(c2ccccc2)N1 (centres undefined)	CYP2C9 inh 62
N#CC(C(=O)OCc1ccccc1)c1nc2ccccc2nc1N1CCOCC1 (centres undefined)	CYP2C19 inhib 50
Cn1c(=O)cc(OCCCC(=O)N2CCN(c3ccccc3)CC2)c2ccccc21	CYP2C9 inh 61, CYP2C19 inhib 80 (no result: sEH inh, sEH act)
Cn1c(C(=O)N2CCC(C(=O)N3CCN(Cc4ccc5c(c4)OCO5)CC3)CC2)cc2sccc21	CYP2C19 inhib 51 (no result: sEH inh, sEH act)
CCOC(=O)C1=C(C)NC(=O)NC1c1cn(-c2ccccc2)nc1-c1cccs1 (centres undefined)	CYP2C9 inh 80.1, CYP2C19 inhib 56.1 (no result: sEH inh, sEH act)
CCOc1ccc(Cl)cc1S(=O)(=O)N1CCN(c2ccc(C)c(C)c2)CC1	CYP2C9 inh 60, CYP2C19 inhib 100
CSc1nc(C)c(CCOC(=O)c2cccc(C)c2)c(=O)[nH]1	none
CCOc1ccc(C(CCc2ccccc2)NC(=O)c2ccccc2F)cc1OCC (centres undefined)	CYP2C9 inh 78, CYP2C19 inhib 77
COC(=O)Nc1ccc(Oc2ccccc2)cc1	CYP2C19 inhib 78
CCOc1ccc(C(=O)N(Cc2ccc(OC)cc2)Cc2cc3cc(OC)ccc3[nH]c2=O)cc1	none
C=CCOn1c(C)c(C(C)=O)c2c3no[n+]([O-])c3ccc21	none (no result: CYP2C9 act, CYP2C9 inh, CYP2C19 activ, CYP2C19 inhib)
COc1ccc(CCC(=O)Nc2cc(Cl)ccc2OC)cc1	CYP2C19 inhib 100
COc1ccc(CNC(=O)C2=C(C)C(=O)OC23CCC(C)CC3)cc1 (centres undefined)	CYP2C19 inhib 55
CCN(CC)c1nc(N)c2c(N)nc3c(c2c1C#N)CC(c1ccccc1)O3 (centres undefined)	CYP2C9 inh 82, CYP2C19 inhib 56
C/C(Cc1ccccc1)=N\NC(=O)CCCCCC(=O)N/N=C(\C)Cc1ccccc1	CYP2C19 inhib 57.0
CCn1c(Cn2nnc(-c3ccccc3)n2)nnc1SCC(=O)Nc1cccc(C)c1C	CYP2C9 inh 57.3, CYP2C19 inhib 67.5
CC1(C)C(=O)OC(C(=O)c2ccccc2)C(C)(C)C1=O (centres undefined)	CYP2C9 inh 58.3, CYP2C19 inhib 91.3
O=C(CCSc1nnc2scc(-c3ccccc3)n12)NCc1ccc2c(c1)OCO2	none
COc1ccc(OC)c(Nc2nc(N)nc(CSc3nnc(-c4ccncc4)o3)n2)c1	none
Cc1cccc(OCCSc2cc(C)nc(N)n2)c1	CYP2C19 inhib 55 (no result: sEH inh, sEH act)
Cc1ccc(C(=O)Nc2nc3ccccc3c(=O)s2)cc1	none
